Rows were chosen to be rich in hits. Some 4.3% of all compounds tested hit in one or more screens of this group.
Wnt bcat act – Wnt/beta-catenin pathway activators, primary screen, cell-based, plate reader, single point | Wnt/beta-catenin reporter cell assay, activator | activation, % at 9.35 µM | 300,000 compounds, 1.2% hits | AID 743398, 2014; in the data active = activation above about 30%, passing the limit was not always enough; inconclusive = no clear call, values can overlap the other calls;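 also: 0% = neutral control wells and 100% = positive control wells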
HSF-1 act – HSF-1 activators, primary screen, NIH3T3-HGL cells, MG132 stress, luminescence, single point; NIH3T3-HGL HSF-1 luciferase reporter, 8 h; 100% = twice DMSO control signal; AID 504408, 2011; 300,000 compounds, 1.7% hits; activation, % at 9 µM;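 active = mean replicate activation of at least 50% with a set share of replicates each reaching 50%; inconclusive = only one of those two conditions met; inactive = mean below 50% and too few replicates reaching it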;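 also: 0% = median of the neutral control wells and 100% = twice that signal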
MITF TRPM1 HTS – activators of MITF-driven TRPM1 promoter reporter, primary screen, cell-based, SK-MEL-5, luciferase, single point | SK-MEL-5 TRPM1-promoter luciferase, 24 h; % of positive control, neutral wells = 0 | activation, % at 12.5 µM | 300,000 compounds, 0.75% hits | AID 588334, 2011;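 active = mean activation of at least 80% with every replicate also reaching 80%; inconclusive = mean reaches 80% but some replicate falls short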;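 also: 0% = neutral control wells and 100% = parthenolide positive control wells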
SMARCA2 act – SMARCA2 (BRM) function activators, primary screen, cell-based, luminescence, high throughput. MG213 cells, MMTV-luciferase reporter, dexamethasone, overnight. activation, % at 9.1 µM. 370,000 compounds, 1% hits; in the data active = activation above about 7.8%;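 also: 0% = vehicle wells and 100% = reference activator wells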
esBAF inh – Bmi1 luciferase reporter increase in mESCs, primary screen, esBAF inhibitor project, mouse ES cells, Bmi1 luciferase knock-in, single point; 24 h; 100% = twice the neutral-well signal; reporter increase, % at 12.5 µM; 350,000 compounds, 2% hits; in the data active = activation above about 40%; inconclusive = no clear call, values can overlap the other calls;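 also: 0% = median of the plate's neutral control wells and 100% = double that signal; a rise in the Bmi1 reporter signal indicates esBAF inhibition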
HSF1 inh – HSF1 inhibitors in luciferase reporter cells, primary screen, cell-based, NIH3T3, luminescence; NIH3T3-HGL HSE-luciferase, MG132-induced, luminescence 8 h; stronger effect = lower value; 300,000 compounds, 0.77% hits; AID 2098, 2009; activity change, negative = inhibition, % at 7.5 µM (by protocol);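 active = more than half of replicate wells show activity change below -50%, luminescence cut by over half; inconclusive = some wells, but at most half, below -50%; inactive = no replicate well below -50%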;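 also: luciferase reports HSF-1 transcriptional activity via heat shock element; 0% = median of DMSO wells and -100% = zero luminescence signal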
Active calls of the source: *; ? = inconclusive; / = not tested or not shown.

SMILES	Wnt bcat act	HSF-1 act	MITF TRPM1 HTS	SMARCA2 act	esBAF inh	HSF1 inh
CCCN1[C@@H]2Cn3c(ccc(-c4cccc(OC)c4)c3=O)[C@H]1[C@@H](C(=O)NCC)[C@@H]2CO	/	/	/	/	-3.3	/
O=C(Nc1ccc2c(c1)oc1ccccc12)C1CC1	0.0	21.0	/	1.8	58.8*	22.8
CCOC(=O)c1ccc(-c2ccc(CO)o2)cc1	45.1*	-5.1	/	6.1	38.3	0.4
O=C(Nc1cc2c(cc1Cl)OCCCO2)c1ccc(F)cc1	50.9*	39.9	76.1	6.8	/	19.4
Nc1cccc2c1C(=O)N(CCOc1ccc(F)cc1)C2=O	26.3	62.2*	67.4	2.2	/	38.6
CCN(CC)C(=O)COC(=O)c1ccc(C)c(NC(=O)c2ccco2)c1	-2.2	-67.0	-3.9	0.3	/	-59.2*
CC(C)CC#Cc1cnc2c(c1)C(=O)N([C@H](C)CO)C[C@@H](C)[C@H](CN(C)C(=O)c1cnccn1)O2	/	/	/	/	-1.2	/
CNC[C@H]1Oc2ccc(NC(=O)NC(C)C)cc2CC(=O)N([C@@H](C)CO)C[C@H]1C	/	/	/	/	2.2	/
CO[C@@H]1CN(C)C(=O)c2ccc(NS(C)(=O)=O)cc2OC[C@H](C)N(C(=O)NC(C)C)C[C@H]1C	/	/	/	/	3.5	/
N#Cc1ccc(C(=O)NN2C(=O)NC3(CCCCC3)C2=O)cc1	-1.5	/	3.4	2.9	3.4	/
Cc1cccc(CN2CCC(C(=O)Nc3cccc(-c4cscn4)c3)CC2)n1	1.7	82.4*	-13.4	-1.3	7.4	40.4
O=C(CN1CC(=O)Oc2ccccc21)OCC(=O)c1cccc(Br)c1	/	52.9*	-24.8	/	21.6	31.0
CO[C@H]1CN(C)C(=O)c2cc(NC(=O)c3cnccn3)ccc2OC[C@H](C)N(CCc2ccccc2)C[C@H]1C	/	/	/	/	6.4	/
C[C@@H]1CN([C@H](C)CO)C(=O)c2cccc(NC(=O)Nc3ccc(C(F)(F)F)cc3)c2O[C@H]1CN(C)C(=O)Nc1ccc(C(F)(F)F)cc1	/	/	/	/	2.9	/
O=C(C[C@@H]1CC[C@H](NC(=O)C2CC2)[C@@H](CO)O1)Nc1nccs1	/	/	/	/	-0.3	/
COc1ccc(-c2ccc(C(=O)NCC(C)C)c3occc23)c(C)c1	-2.4	/	/	-3.8	28.8	/
CCC(=O)N(C)C[C@H]1Oc2cc(C#Cc3ccccn3)ccc2S(=O)(=O)N([C@H](C)CO)C[C@H]1C	/	/	/	/	6.2	/
CCCCSc1nc(CCC)cc(=O)[nH]1	/	21.0	/	-1.8	/	-4.9
C[C@@H]1CN([C@H](C)CO)C(=O)c2cc(NS(=O)(=O)c3cccs3)ccc2O[C@H]1CN(C)Cc1ccc2c(c1)OCO2	/	/	/	/	-2.0	/
N#CC1=C(N)N(c2ncn[nH]2)C2=C(C(=O)CCC2)C1c1ccccc1 (centres undefined)	-1.2	26.4	3.4	-1.2	/	7.1
Cc1cc(C(=O)Nc2cccc3c2O[C@H](CN(C)S(C)(=O)=O)[C@@H](C)CN([C@H](C)CO)C3=O)n(C)n1	/	/	/	/	-0.6	/
Cn1cc(SCC(=O)Nc2nccs2)c2ccccc21	26.2	3.3	/	5.3	67.9*	-3.5
CCc1ccccc1-n1c(SCC(=O)N2CCCC2)nnc1-c1ccccn1	64.8*	-8.6	1.0	3.3	-3.4	-3.1
O=C(Nc1cc2c(cc1Br)OCCCO2)c1ccccc1	52.0*	20.5	45.5	3.1	/	4.9
CC(C)N(C(=O)COC(=O)c1ccc(Cl)c(S(N)(=O)=O)c1)C(C)C	-1.4	-1.6	2.8	-3.0	/	-8.4
SMILES	Wnt bcat act	HSF-1 act	MITF TRPM1 HTS	SMARCA2 act	esBAF inh	HSF1 inh
C[C@@H]1CN([C@H](C)CO)C(=O)c2cc(NS(C)(=O)=O)ccc2O[C@@H](C)CCCCO[C@@H]1CN(C)Cc1ccccc1	/	/	/	/	-1.7	/
Cc1ccc(C(=O)Nc2ccc(CC(=O)O)cc2)o1	/	-2.4	-8.2	-5.8	-14.3	-7.0
C[C@H]1CN([C@@H](C)CO)C(=O)c2cc(C3=CCCCC3)cnc2O[C@H]1CN(C)C(=O)NC1CCCC1	/	/	/	/	3.1	/
Cc1cccc([N+](=O)[O-])c1NC(=O)COC(=O)C1CCCO1 (centres undefined)	0.6	/	3.3	-2.8	-4.2	/
CCOc1ccc(/C(O)=C2/C(=O)C(=O)N(CCCn3ccnc3)C2c2cccs2)cc1Cl (centres undefined)	17.9	-55.7	/	-1.4	56.1*	-37.5
COc1ccc(-c2nn(-c3ccccc3)cc2C#N)cc1	/	32.1	104.6*	5.5	45.5*	12.3
C[C@@H]1CN([C@H](C)CO)C(=O)Cc2cc(NC(=O)Cc3cn(C)c4ccccc34)ccc2O[C@H]1CN(C)S(=O)(=O)c1cccs1	/	/	/	/	3.5	/
COCCC1CCCCN1C(=O)c1cc(COc2cccc(C(C)=O)c2)on1 (centres undefined)	14.3	6.5	27.1	-1.8	64.7*	15.8
O=C(CCS(=O)(=O)c1ccccc1)N(CCCN1CCOCC1)c1nc2c(F)cccc2s1	-3.7	161.4*	19.3	3.7	-1.8	140.7
COc1cccc(S(=O)(=O)N[C@@H]2C=C[C@@H](CC(=O)NCc3ccccc3)O[C@@H]2CO)c1	/	/	/	/	3.3	/
C/C=C/c1ccc(OCC(=O)Nc2cc(OC)c(OC)c(OC)c2)c(OC)c1	-1.3	-60.0	-15.4	2.1	9.7	-52.3*
C/C(=N\NC(=O)c1c(C)nc2ccccn12)c1ccc(C(C)(C)C)cc1	1.7	-62.5	12.2	-3.6	4.6	-55.2*
COc1ccc(-c2cc(CS(=O)(=O)c3ccccc3)on2)cc1	-1.3	63.7*	?	3.2	?	18.9
C=CCNC(=O)C1CC(=O)N(c2ccc(OCC(=O)Nc3ccc(C)cc3)cc2)C1 (centres undefined)	/	-26.6	2.8	1.7	-5.4	-10.3
Cn1c(SCc2ccccc2Cl)nc2ccccc21	/	93.1*	131.4*	4.5	/	40.1
NC(=O)c1ccccc1NC(=O)COc1ccc2c(c1)OCO2	25.4	46.0	132.4*	7.1	47.8*	19.2
N#Cc1c(N2CCCC2)nc(N)c2c(N)nc(N3CCCC3)cc12	/	16.8	0.0	1.8	69.1*	2.3
Cc1cc2c(C)nc(-c3ccccc3)nc2o1	48.5*	31.8	77.4	7.2	/	11.9
Cc1cc(C)c2c(N)c(C(=O)NNC(=O)c3ccccc3)sc2n1	7.2	9.4	37.1	7.5	66.4*	11.9
CCc1nnc(NC(=O)C2CCCN(c3nc4ccccc4s3)C2)s1 (centres undefined)	/	-7.8	7.3	-2.9	0.1	0.4
C[C@@H]1CN([C@@H](C)CO)C(=O)c2cc(C#CC3CCCCC3)cnc2O[C@H]1CN(C)C	/	/	/	/	-4.5	/
COc1cccc(C#Cc2cnc3c(c2)C(=O)N([C@@H](C)CO)C[C@H](C)[C@@H](CN(C)C(=O)C2CC2)O3)c1	/	/	/	/	-1.7	/

Bioassay records: PubChem, several laboratories
